Measurements as given in PubChem BioAssay (EPA / NIEHS).
Values joined by “and” are separate entries in the source; they are usually repeats but may differ in a detail not shown here. Equal values may be shown once. More than one record can exist for a structure, and the calls need not agree. Active and inactive are the calls of the source. The calls were made as follows: active = hit-call score of the fitted dose curve at least 0.9, where 1 is the maximum; inactive = score below 0.9.

Assay: CCTE_Shafer_MEA_dev_per_burst_spike_percent: CCTE's Neural Network Formation Assay for Percent of Spikes in a Burst, Shafer Lab (AID 2284032)
Method: CCTE_Shafer_MEA_dev assay is conducted using Axion Biosystems 48 well microelectrode array (MEA) plates and Maestro recording system. Each well of the MEA plate contains a grid of 16 microelectrodes embedded in the culture surface. Electrically active cells, such as neurons, can be cultured over the electrodes, and electrical activity in these cells can be recorded extracellularly. The spontaneous firing of neurons is captured from each electrode on a microsecond timescale providing both temporally and spatially precise data. […] The CCTE_Shafer_MEA_dev assay uses primary cultures of rat cortical neurons. Recordings are made on days post-plating 5, 7, 9 and 12. As these cultures mature over time, neural networks develop functional activity and form cohesive networks in which electrical activity can be highly coordinated. CCTE_Shafer_MEA_dev_per_burst_spike_percent is 1 of 19 assay components of the CCTE_Shafer_MEA_dev assay. It measures the percentage of spikes (action potential firings) in a single-electrode burst (temporally-clustered group of spikes) as the total number spikes in bursts divided by the total number of spikes during a recording in a microelectrode array (MEA) using Axion Biosystems Maestro 768 channel amplifier with the AxIS adaptive spike detector. The percent of spikes in bursts is averaged across the actively bursting electrodes to report a well-mean value. To collapse across multiple recordings made on days post-plating 5, 7, 9 and 12, the trapezoidal area-under-the-curve of the component is calculated.Data from the assay component CCTE_Shafer_MEA_dev_per_burst_spike_percent was analyzed into 1 assay endpoint. This assay endpoint, CCTE_Shafer_MEA_dev_per_burst_spike_percent, was analyzed in the negative analysis fitting direction relative to DMSO as the negative control and baseline of activity. Using a type of functional reporter, gain or loss-of-signal activity can be used to understand electrical activity.
On the day prior to culture, each well was coated thoroughly with 150 uL of 0.05% polyethyleneimine (PEI, Sigma Cat P3143) in 50 mM HEPES (Sigma Cat H7523) at a pH of 8. The plate was incubated at 37C for one hour. PEI was rinsed out with 500 uL of sterile water three times. Plates were stored at 4C until the day of culture. This culture was plated at a seeding density of 1.5 x 10^5 cells/well on a 48-well MEA plate, prepared as described above. Cells were administered via a 25 uL media/laminin ([…]; Sigma Cat L2020-1MG) drop directly onto the microelectrode array, as adding the cells with the laminin results in better attachment than pre-coating with laminin. After 2 hours, an additional 475 uL of cortical media was added and the cells returned to the incubator. Exposure starts at day 0 of plating and is continued over twelve days of network development until the experiment is terminated. Cells are fed with fresh medium on DIV 5 and 9, following the recordings on those days. The entire volume of media in the well is exchanged and any vehicle or compound treatment is renewed. Complete details are found in OP-NHEERL/ISTD/SBB/TJS/2015-03-r0 (available on request, email shafer.tim@epa.gov). Measurement of the electrical activity is non-invasive, and recordings can be made from the same plate over multiple different days of the culture. In cortical neurons, this allows for the measurement of extracellular action potentials over the period during which networks form in the MEA plate.
In the case of `ClC1C(Cl)C(Cl)C(Cl)C(Cl)C1Cl` (configuration not stated), the outcome is reported as “inactive”. With `O=S(=O)(O)C(F)(F)C(F)(F)C(F)(F)C(F)(F)C(F)(F)C(F)(F)C(F)(F)C(F)(F)F` the outcome was “inactive” and the AC50 was 77.9 µM (active). For `CC1(C)C(C=C(Cl)Cl)C1C(=O)OC(C#N)c1ccc(F)c(Oc2ccccc2)c1` (configuration not stated), the AC50 was 2.63 µM (active) and 27.9 µM (active) and 19.5 µM (active). With `O=C(O)COc1ccc(Cl)cc1Cl` the outcome was “inactive”. For `COP(=O)(OC)OC=C(Cl)Cl`, the outcome was “inactive” and the AC50 was 4.26 µM (active). With `O=S1OCC2C(CO1)C1(Cl)C(Cl)=C(Cl)C2(Cl)C1(Cl)Cl` (configuration not stated) the AC50 was 8.83 µM (active). With `O=C(O)C(F)(F)C(F)(F)C(F)(F)C(F)(F)C(F)(F)C(F)(F)C(F)(F)F` the outcome was “inactive”. In the case of `CCC(C)(C)C(=O)OC1=C(c2ccc(Cl)cc2Cl)C(=O)OC12CCCCC2`, the outcome is reported as “inactive”. In the case of `O=[N+]([O-])/N=C1\NCCN1Cc1ccc(Cl)nc1`, the outcome is reported as “inactive”. In the case of `COP(=S)(OC)Oc1ccc([N+](=O)[O-])cc1`, the outcome is reported as “inactive”. In the case of `CC1(c2ccc(Oc3ccccc3)cc2)OC(=O)N(Nc2ccccc2)C1=O` (configuration not stated), the AC50 is reported as 4.72 µM (active). In the case of `CNC(=O)CSP(=S)(OC)OC`, the AC50 is reported as 63.8 µM (active) and 27.9 µM (active). For `CC[C@H](C)[C@H]1O[C@]2(C=C[C@@H]1C)C[C@@H]1C[C@@H](C/C=C(\C)[C@@H](O[C@H]3C[C@H](OC)[C@@H](O[C@H]4C[C@H](OC)[C@@H](O)[C@H](C)O4)[C@H](C)O3)[C@@H](C)/C=C/C=C3\CO[C@@H]4[C@H](O)C(C)=C[C@@H](C(=O)O1)[C@]34O)O2` (tested in a mixture with another compound), the AC50 was 9.62 nM (active) and 1.82 nM (active). With `CC(C)N(C(=O)COc1nnc(C(F)(F)F)s1)c1ccc(F)cc1` the outcome was “inactive”. In the case of `Oc1cc(Cl)ccc1Oc1ccc(Cl)cc1Cl`, the AC50 is reported as 10.2 µM (active).
